Data published in PubChem BioAssay AID651658 (Broad Institute, 2012).
About 5,100 (1.5%) of roughly 340,000 compounds were called active. Only a selection was taken, and actives are over-represented in it overall. Unmarked numbers belong to inactive results.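 Rule for the calls: active = mean Tm shift, scaled 0 neutral to 100 positive control, at about 1.3% or above, every replicate too (limit read from the data); inconclusive = no clear call, values can overlap the other calls; inactive = the rest.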

biological target: Fibroblast growth factor 22 (Homo sapiens) (UniProt Q9HCT0); assay: binders of human FGF22 protein, primary screen, FGF22 synaptogenesis inhibitor project, biophysical, thermal shift, single point (AID 651658); details: recombinant FGF22 thermal shift, SYPRO orange fluorescence; at 9.99 µM; hits give high values; percent of sucrose octasulfate shift, DMSO zero
Sequence (Q9HCT0 whole entry, looked up): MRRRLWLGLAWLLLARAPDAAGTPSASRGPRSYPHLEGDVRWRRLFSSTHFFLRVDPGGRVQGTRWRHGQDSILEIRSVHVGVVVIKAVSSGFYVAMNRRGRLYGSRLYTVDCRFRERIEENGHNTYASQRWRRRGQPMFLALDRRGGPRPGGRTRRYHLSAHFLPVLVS

| SMILES | activity (Tm shift, normalised) |
| --- | --- |
| COc1ccccc1/C=N/N1CCN(Cc2ccccc2Cl)CC1 | -0.025% |
| C[C@H](CO)N1C[C@H](C)[C@H](CN(C)C(=O)NC2CCCCC2)Oc2c(NC(=O)C3CC3)cccc2C1=O | -0.273% |
| COc1cccc(NCCC(=O)c2cccc([N+](=O)[O-])c2)c1 | 43.4% (active) |
| CN(c1ccc2nc3ccccc3c(=O)n2n1)C1CCCCC1 | 43.9% (active) |
| Cc1cc(/C=N/NC(=O)c2cccnc2)c(C)n1CC(C)C | 43% (active) |
| CCCc1cn(CC[C@@H]2CC[C@@H](NC(=O)CCN3CCCCC3)[C@H](CO)O2)nn1 | 0.083% |
| O=C(NN1C(=O)C2C3C=CC(O3)C2C1=O)c1ccncc1 (stereo not drawn) | 0.125% |
| Cc1cc(C)n(-c2ccc(C(=O)O)cc2[N+](=O)[O-])n1 | 43.1% (active) |
| O=C(Cc1cccs1)N/N=C/c1ccc(OCc2ccccc2)cc1 | 0.285% |
| C[C@@H]1CN([C@H](C)CO)C(=O)c2cc(C3=CCCC3)cnc2O[C@@H]1CN(C)C(=O)Nc1ccc(F)cc1 | -0.106% |
| CO[C@H]1CN(C)C(=O)c2cc(NS(=O)(=O)c3ccccc3)ccc2OC[C@H](C)NC[C@@H]1C | -0.185% |
| CN(C)C(=O)c1ccc(-c2ccc([C@@H]3[C@H](C#N)N(C(=O)C4CC4)[C@H]3CO)cc2)cc1 | 0.09% |
| O=C(CN1CCCCCC1)Nc1ccc(Br)cc1[N+](=O)[O-] | -0.021% |
| Cc1ccc(C(=O)C[n+]2cc(-c3ccccc3)n3c2CCCCC3)cc1 | 44.4% (active) |
| Cc1ccc(S(=O)(=O)N[C@H]2CCC[C@@H]2O)cc1 | -0.275% |
| C[C@@H]1CN([C@H](C)CO)C(=O)c2cc(NC(=O)Nc3cccc4ccccc34)ccc2O[C@H]1CN(C)C(=O)Nc1ccccc1 | -0.15% |
| COc1cccc(S(=O)(=O)N2[C@@H]3CNC[C@H]2C3c2ccc(-c3cccc(C(=O)N(C)C)c3)cc2)c1 (stereo partly drawn) | 0.014% |
| O=C(COC(=O)/C=C/c1ccc(Cl)cc1)NC1CCS(=O)(=O)C1 (stereo not drawn) | 0.02% |
| COc1ccccc1N(CC(=O)Nc1ccc(C(F)(F)F)cc1)S(C)(=O)=O | 43.3% (active) |
| Cc1ccc(S(=O)(=O)N2CCN(C(=O)COC(=O)c3c(C)noc3C)CC2)c(C)c1 | -0.319% |
| O=C1c2ccccc2S(=O)(=O)c2cc(N3CCN(c4ccccn4)CC3)ccc21 | 0.041% |
| Cc1oc(-c2ccccc2F)nc1CS(=O)CC(=O)NCCN1CCCCC1C (stereo not drawn) | -0.146% |
| COc1ccc(-c2ccc([C@H]3[C@H]4CN(C(=O)c5ccc6c(c5)OCO6)CCCCN4[C@H]3CO)cc2)cc1 | 1.83% (active) |
| O=C(CN(CC1CCCO1)C(=O)CNS(=O)(=O)c1ccc(F)cc1)NCc1ccco1 (stereo not drawn) | 43.2% (active) |
| COc1ccc(S(=O)(=O)Nc2ccc3c(c2)CC(=O)N([C@H](C)CO)C[C@H](C)[C@@H](CN(C)C(=O)NC(C)C)O3)cc1 | -0.229% |
| CCCC#Cc1cnc2c(c1)C(=O)N([C@H](C)CO)C[C@H](C)[C@H](CN(C)C(=O)Cc1ccncc1)O2 | 0.077% |

| SMILES | activity (Tm shift, normalised) |
| --- | --- |
| CO[C@H]1CN(C)C(=O)c2ccc(NC(=O)C3CCCC3)cc2OC[C@H](C)N(C(=O)CC2CC2)C[C@@H]1C | 0.031% |
| CNC(=O)C[C@H]1CC[C@H]2[C@H](COc3ccc(NC(=O)c4cc(C)on4)cc3C(=O)N2C)O1 | -0.057% |
| O=C1C=CCCN1C(=O)/C=C/c1ccc(F)cc1 | 1.39% (active) |
| O=C(Nc1cccc(Cl)c1)c1cc([N+](=O)[O-])ccc1N1CCN(CCO)CC1 | 0.039% |
| CC1CCCN(CC(O)COCc2ccccc2)C1 (stereo not drawn) | 43.5% (active) |
| COc1ccc2c3c(n(C)c2c1)[C@H](CO)N(C(=O)NC(C)C)CC31CN(CC2CCCCC2)C1 | -0.103% |
| COc1cccc(S(=O)(=O)N2C[C@@H](O)COC[C@H]3O[C@@H](CC(=O)N4CCOCC4)CC[C@@H]32)c1 | -0.291% |
| Cc1ccc(S(=O)(=O)N(C)C[C@@H]2Oc3ccc(NC(=O)C4CCCCC4)cc3CC(=O)N([C@@H](C)CO)C[C@H]2C)cc1 | -0.112% |
| CO[C@H]1CN(C)C(=O)c2cc(NC(=O)c3nc4ccccc4s3)ccc2OC[C@H](C)N(Cc2cccnc2)C[C@@H]1C | -0.365% |
| C[C@@H](NC(=O)C[C@H]1C=C[C@H](NC(=O)C2CCOCC2)[C@H](CO)O1)c1ccccc1 | -0.059% |
| Cc1cccc(-c2ccc([C@@H]3[C@H](CO)N4CCCCN(C(=O)c5ccc6c(c5)OCO6)C[C@@H]34)cc2)c1 | -0.344% |
| O=C(OCc1ccc(-c2ccccc2)cc1)c1cccc(O)c1 | -0.21% |
| Cc1cccc(OCC(O)CN2CCN(CCN3C(=O)c4cccc5cccc(c45)C3=O)CC2)c1C (stereo not drawn) | 0.358% |
| Fc1ccc(/C=N/n2c(COc3ccccc3)n[nH]c2=S)cc1 | 0.702% |
| CCOc1ncccc1C(=O)OCC(=O)Nc1cccc(S(=O)(=O)N2CCCCCC2)c1 | 0.065% |
| NC(c1ccccc1)c1csc(NC(=O)Nc2cccc(C(F)(F)F)c2)n1 (stereo not drawn) | -0.154% |
| COc1cccc(NC(=O)C[C@@H]2CC[C@H]3[C@@H](COc4ccc(NC(=O)C5CCOCC5)cc4C(=O)N3C)O2)c1 | -0.165% |
| Cc1ccc(NS(=O)(=O)c2ccc(C(C)C)cc2)cc1S(=O)(=O)N1CCOCC1 | -0.175% |
| c1ccc2cc3[nH]c(CN4CCCCC4)nc3cc2c1 | -0.01% |
| COCC(=O)N1CC[C@H]2[C@H](CO)Nc3ccc(-c4ccc(C(=O)N(C)C)cc4)cc3[C@H]21 | -0.374% |
| COc1ccc([Si](C)(C)[C@@H]2[C@@H](CCO)O[C@]3(C(=O)N(Cc4ccccc4)c4ccc(N5CCC5=O)cc43)[C@H]2C)cc1 | 1.09% |
| CN(C(=O)CSc1nnc(-c2ccc(C(C)(C)C)cc2)n1C)C1CCS(=O)(=O)C1 (stereo not drawn) | 0.442% |
| CCc1cccc(NC(=O)O[C@H]2[C@H](OC(=O)Nc3ccccc3-c3ccccc3)[C@H](OC(=O)Nc3ccccc3-c3ccccc3)[C@@H](OC)O[C@@H]2CO)c1 | -0.082% |
| C[C@H](O)C#Cc1cnc2c(c1)C(=O)N([C@H](C)CO)C[C@@H](C)[C@H](CN(C)CC1CCCCC1)O2 | -0.028% |
| CCS(=O)(=O)N1CCC2(CC1)CN(Cc1ccc3c(c1)OCO3)[C@H](CO)c1[nH]c3cc(OC)ccc3c12 | 0.042% |
| Cc1ccc(CNC(=O)Cc2cn(C)c3ccccc23)cc1 | -0.058% |

| SMILES | activity (Tm shift, normalised) |
| --- | --- |
| CCCCN(C(=O)/C=C/c1ccco1)c1c(N)n(CC(C)C)c(=O)[nH]c1=O | 43.9% (active) |
| CC=Cc1ccc2n(c1=O)C[C@H]1[C@H](CO)[C@@H](C(=O)NCc3ccncc3)N(Cc3cncnc3)[C@@H]21 (mixture of isomers) | -0.145% |
| CO[C@H]1CC[C@@H]2CCOc3c(C#N)cccc3C(=O)N(C)CCCC(=O)N(C)C[C@@H]1O2 | 0.064% |
| O=C(NCC[C@@H]1CC[C@H](NC(=O)C2CC2)[C@@H](CO)O1)c1cc(Cl)cc(Cl)c1 | -0.053% |
| CCNC(=O)c1cc2c(c(-c3cccc(C4=CCCC4)c3)n1)[C@H](CCO)N([S@@](=O)C(C)(C)C)C2 | 0.297% |
| CC(=O)Oc1ccc2c(=O)oc(-c3ccc([N+](=O)[O-])cc3)nc2c1 | -0.034% |
| CCCNC(=O)Nc1ccc2c(c1)OC[C@@H](C)N(CCC)C[C@H](C)[C@@H](OC)CN(C)C2=O | 0.109% |
| CC(=O)NCCc1ccc(S(=O)(=O)Nc2ccc(C)c(S(=O)(=O)N3CCOCC3)c2)cc1 | -0.312% |
| O=C(Nc1cc(F)ccc1F)N1C[C@H]2[C@@H](c3ccccc31)[C@@H](CO)N2C(=O)c1ccccc1 | 0.029% |
| COc1cc(NC(=O)c2ccc3c(c2)OCO3)ccc1NC(=O)c1cccs1 | 1.67% (active) |
| CC(C)NC(=O)Nc1ccc2c(c1)C(=O)N([C@H](C)CO)C[C@H](C)[C@H](CN(C)C(=O)CCC(F)(F)F)OCCCC[C@H](C)O2 | -0.429% |
| Cc1ccc(C(=O)N/C(=C/c2cccs2)C(=O)N2CCCCC2)cc1 | 0.095% |
| COc1ccc(S(=O)(=O)N(CC(=O)N/N=C/c2ccc(C(=O)O)cc2)Cc2ccccc2)cc1OC | -0.204% |
| COc1ccc2c3c(n(C)c2c1)[C@@H](CO)N(C(=O)Nc1ccc(F)cc1)CC31CCN(C(=O)c2cccnc2)CC1 | -0.306% |
| CC(C)CC#Cc1cnc2c(c1)C(=O)N([C@H](C)CO)C[C@H](C)[C@@H](CN(C)Cc1ccccc1)O2 | 0.063% |
| CCCC#Cc1cnc2c(c1)C(=O)N([C@@H](C)CO)C[C@@H](C)[C@@H](CN(C)Cc1ccccc1F)O2 | -0.354% |
| C[C@H](O)C#Cc1ccc2c(c1)O[C@H](CN(C)Cc1ccccn1)[C@H](C)CN([C@H](C)CO)S2(=O)=O | -0.169% |
| Cn1c2ccccc2c(=O)c2c(O)cccc21 | 43.7% (active) |
| O=C(Cn1c(N2CCN(C/C=C/c3ccccc3)CC2)nc2ccccc21)c1ccccc1 | 44% (active) |
| O=C(CN1C(=O)NC2(CCCC2)C1=O)NCC1CCCO1 (stereo not drawn) | 43.3% (active) |
| CCc1nc2ccccc2c(C(=O)NCc2ccc(OC)cc2)c1C | 43.4% (active) |
| Cc1ccccc1-c1ccc2c(c1)O[C@H](CN(C)Cc1ccc(C(=O)O)cc1)[C@@H](C)CN([C@H](C)CO)S2(=O)=O | -0.18% |
| O=C(NCC1CCCCC1)NCC1CCCCC1 | 0.197% |
| COC(=O)C[C@@H]1CC[C@H]2[C@H](COc3ccc(NC(=O)c4cccs4)cc3C(=O)N2C)O1 | -0.323% |
| CC(C)NC(=O)N1[C@H](CO)[C@H](c2ccccc2)C12CN(C(=O)Cc1ccccc1)C2 | -0.087% |
| COc1ccc(/C=N/NC(=O)c2ccccc2)cc1OS(=O)(=O)c1ccccc1 | 43% (active) |
